# Compound activity (PubChem BioAssay)
# AmpC inh no detg = blocks E. coli AmpC beta-lactamase in detergent-free assay. AmpC nitrocefin hydrolysis, absorbance 480 nm, 0.0001% Triton. AID 485341. actives 0.52% (n = 330,000). Potency, µM (series often up to 57.1 µM), for inactives: top-dose activity change, negative = inhibition, actives largely listed as inhibitors. P00811;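 further: potency means the concentration at half of the fitted maximal effect; plate controls were no compound for no effect and no enzyme for full effect; nearly all actives have a fitted effect of over 20% in size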
# Target sequence (P00811 whole entry, looked up): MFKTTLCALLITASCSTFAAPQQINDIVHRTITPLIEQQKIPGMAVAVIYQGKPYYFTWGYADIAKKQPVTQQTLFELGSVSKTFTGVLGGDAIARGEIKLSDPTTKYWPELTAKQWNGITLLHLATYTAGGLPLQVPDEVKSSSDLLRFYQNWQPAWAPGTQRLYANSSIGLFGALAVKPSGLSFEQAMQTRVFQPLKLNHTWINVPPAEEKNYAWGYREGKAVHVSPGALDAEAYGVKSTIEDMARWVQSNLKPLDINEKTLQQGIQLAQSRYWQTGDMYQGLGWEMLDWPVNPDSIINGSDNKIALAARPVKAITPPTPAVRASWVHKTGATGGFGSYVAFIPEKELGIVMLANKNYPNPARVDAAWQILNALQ
#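 20 mM phosphate pH 7.0 + 0.01% (detergent screen) or 0.0001% Triton X-100; 5.3 nM AmpC reagent; cpd preinc 15 min RT; nitrocefin (800 uM stock) to start; A480 q20 s × 4 min; Activity was normalised to no-enzyme and no-compound control wells.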
# CHX counter = counter-screen for Shiga toxin inhibitors: cycloheximide protein synthesis inhibition. cell reporter, cycloheximide protein synthesis inhibition counterscreen. max response, %. actives 12% (n = 300,000). AID 2314; in the data active means max response mostly above about 13%, no sharp cut-off; inactive means mostly below about 14%; further: read at 38.3 µM for the half of the compounds with a filed dose; 0% is about no effect
# SARS PLpro yeast = inhibitors of SARS-CoV papain-like protease in yeast | S. cerevisiae expressing SARS-CoV PLpro, growth rescue | Potency, µM (highest dose often 32.9 µM), without a hit: top-dose activity, positive = growth rescue, hits mostly activators | actives 0.19% (n = 330,000); calls by dose curve; further: potency means the concentration at half of the fitted maximal effect; 0% is about no effect; nearly all actives have a fitted effect of over 55% in size
# AMA1-RON2 inh = inhibitors of Plasmodium falciparum AMA1-RON2 interaction; AlphaScreen AMA1-biotinylated RON2 peptide binding; Potency, µM (highest dose often 58.2 µM), for the others: at the highest dose activity change, negative = inhibition, usual class: inhibitors; actives 0.2% (n = 360,000); AID 720542;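 further: potency means the concentration at half of the fitted maximal effect; 0% = vehicle wells and -100% = peptide control; nearly all actives have a fitted effect of over 45% in size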
#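 AMA1 (3D7) with his tag at 25 nM final met compounds first, then biotinylated RON2 peptide at 25 nM; detection used donor plus acceptor beads, 10 µg/mL apiece, read by AlphaScreen after 30 min at room temperature.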
# Shiga toxin inh = blocks Shiga toxin action in Vero cells; actives 9.2% (n = 290,000); inhibition, % at 38.7 µM; Vero cells, Shiga toxin protein synthesis inhibition reporter; in the data active means inhibition mostly above about 28%, no sharp cut-off; inactive means mostly below about 43%; further: 0% is about no effect
# AmpC detergent = inhibitors of E. coli AmpC beta-lactamase with detergent; P00811; AmpC hydrolysis of nitrocefin, absorbance 480 nm, 0.01% Triton; Potency, µM (series often up to 114 µM), for inactives: top-dose activity change, negative = inhibition, usual class: inhibitors; actives 0.041% (n = 370,000);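 further: potency means the concentration at half of the fitted maximal effect; 0% = no-compound wells and -100% = no-enzyme wells; nearly all actives have a fitted effect of over 25% in size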
#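 AmpC (5.3 nM in the dispensed reagent) in 20 mM phosphate pH 7.0 with 0.01% (detergent screen) or 0.0001% Triton X-100 was preincubated with compounds for 15 min at room temperature. Nitrocefin was then added from an 800 uM solution, and hydrolysis was followed at 480 nm.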
# * hit, by the source's call; ? = inconclusive; · = not tested or not shown. Shown is part of a subset that was picked to be rich in hits. Unless noted, the call rests on the fitted dose curve; in most records, active means well fitted curve in the direction sought with a large enough effect; inconclusive means small, poorly fitted or top-dose-only effect, or another doubt; inactive means no such curve, though single readings can be large; an effect the other way counts as inactive or inconclusive.
SMILES,AmpC inh no detg,CHX counter,SARS PLpro yeast,AMA1-RON2 inh,Shiga toxin inh,AmpC detergent
CCCC(=O)Nc1cccc(-c2nc3cc(C)c(C)cc3o2)c1C,·,·,·,·,·,13%
C=CCNc1nc(-c2c(C)nc3sccn23)cs1,-19%,25*,-25%,12%,50*,-2%
S=C(Nc1cccc(Br)c1)c1ccccc1,-13%,45*,-90%,1%,109*,6%
Cc1ccc(C)c(NC(=S)N2CCCCCC2)c1,-25%,6,?,0%,-8,-1%
O=C(NC(=S)Nc1ccccc1O)c1ccc(Cl)cc1Cl,-38%,30*,-6%,88%,94*,4%
O=C1NC(c2cccc(Br)c2)=N/C1=C\c1ccco1,?,70*,-18%,-9%,86*,-11%
O=C(COc1cccc(Oc2ccccc2)c1)Nc1ncccn1,-4%,14*,-13%,-1%,29*,-6%
Cc1cc(-c2nnc(CCC(=O)N(C)CCc3ccccc3)o2)no1,0%,19*,0%,-6%,74*,-1%
CCc1nc(OCC(=O)c2ccccc2)c(C#N)c2c1COC(C)(C)C2,-4%,1,15%,-11%,-10,-4%
O=C1NC(c2ccccc2)=N/C1=C/c1ccco1,1%,39*,12%,-4%,72*,-14%
O=C(NC(Cc1ccccc1)C(=O)O)/C(=C\c1ccco1)NC(=O)c1ccco1 (centres undefined),41%,19*,1%,20%,18,2%
CN(C)c1ncnc2sc(-c3ccccc3)cc12,79%,16*,-5%,-4%,40,?
O=C(N/N=C1\CC(c2ccccc2)Oc2ccccc21)c1ccc(O)cc1 (centres undefined),-27%,40*,-2%,38%,118*,-5%
O=C(NNc1ccccc1[N+](=O)[O-])Nc1ccc(F)cc1,-13%,13,-11%,?,33*,-8%
COc1ccccc1CNC(=O)C1(c2cccs2)CCOCC1,·,·,·,·,·,1%
CC(C)(C)CC(=O)Nc1ccccc1N1CCN(c2ccc(F)cc2)CC1,-6%,1,-4%,-28%,·,-9%
COc1cc(/C=C2\C(=O)N(CCC#N)N=C2C)ccc1OCC(=O)Nc1ccccc1,-4%,63*,-16%,16%,66*,-9%
Cc1cc(C(=O)CS(=O)(=O)c2ccccc2)cc(C)c1O,-32%,19*,0%,-1%,44*,-4%
Cc1cc(C)nc(SC2CC(=O)N(c3ccc(C)c(C)c3)C2=O)n1 (centres undefined),10%,1,6%,4%,-3,1%
COc1ccc(C)c2sc(N(CCCN(C)C)C(=O)c3ccc(S(=O)(=O)N(C)C)cc3)nc12,191%,-3,1%,-7%,21,3%
CC(=O)c1ccc(OCCOc2ccc([N+](=O)[O-])cc2)cc1,-17%,-3,-6%,1%,-11,-2%
COCCCNC(=O)Cn1nnc(-c2ccc(NC(=O)c3ccccc3F)cc2)n1,-9%,26*,12%,1%,48*,-15%
COc1cccc(NC(=S)N(C)C2CCN(C)CC2)c1,-18%,-1,-1%,1%,7,-2%
Cc1ccc(NP(=O)(Oc2ccccc2F)Oc2ccccc2F)cc1,-22%,-1,-21%,2%,-8,-3%
N#CC(C#N)=Cc1ccc(N2CCCC2)cc1,-18%,28*,-5%,6%,44,0%
SMILES,AmpC inh no detg,CHX counter,SARS PLpro yeast,AMA1-RON2 inh,Shiga toxin inh,AmpC detergent
CCCCCCCCCn1c2c(c(=N)c3c1CCC3)CCC2,42%,-5,-124%,0%,-7,?
CCN1C(=S)SC(=O)C1=C1C=C(C)N(Cc2ccco2)C(C)=C1,91%,55*,7%,4%,96*,-11%
Cc1ccc(S(=O)(=O)CC(=O)c2cc(C)c(OC(=O)N(C)C)c(C)c2)cc1,44%,19,1%,69%,40,-13%
c1ccc(-c2nnc(-c3ccccc3)nn2)cc1,-13%,51*,-1%,-24%,91*,6%
COc1cccc(OCCCCCCN2CCOCC2)c1,16%,-2,-5%,0%,-10,-15%
CC(C)C[C@@H](CNCC(=O)[C@H](CC(=O)O)NC(=O)c1[nH]cnc1C(=O)N[C@H](CN)CC(C)C)NC(=O)c1nc[nH]c1C(=O)N[C@@H](Cc1ccccc1)C(=O)O,·,·,·,65%,·,·
COc1ccc(Oc2nc(SC)nc3ccccc23)cc1,0.16µM*,5,3%,14%,-11,1%
C/C(=N/NC(=O)Nc1ccccc1)c1ccc(C)cc1,-29%,-3,?,-16%,29*,-1%
Cc1cccc(-n2c(N)cc(=O)[nH]c2=S)c1,-16%,-7,5%,1%,-9,?
CCn1nnnc1SCC(=O)c1ccc2c(c1)OCCO2,-22%,52*,3%,1%,113*,?
COc1cccc(NC(=O)c2cc(-c3ccncc3)nc3c(C)cc(C)cc23)c1,34%,-1,-1%,3%,-10,-12%
CCC(=O)Nc1ccc(NC(=O)c2ccco2)c(OC)c1,-2%,30*,-2%,-10%,67*,?
CCN(CC)C(=O)CSc1ncnc2sc(-c3ccccc3)cc12,97%,34,-16%,9%,36,0%
COc1ccc(-c2nc3ccccn3c2/N=C/c2ccc(OC)c(OC)c2)cc1O,-15%,17,8%,-8%,45,3%
CC(C)(C)c1ccc(OCc2ccc(C(=O)N3CCOCC3)o2)cc1,165%,54*,-2%,7%,115*,1%
COc1ccc(/C=N/NC(=O)c2ccn[nH]2)cc1Cn1nc(C)c([N+](=O)[O-])c1C,-23%,23*,-1%,80%,69*,2%
O=C(CSc1ccc(Cl)cc1)Nc1ccccc1,·,·,·,7%,·,·
Cc1ccc(NC(=O)/C=C/c2ccc3c(c2)OCO3)cc1S(=O)(=O)N1CCOCC1,-19%,13*,19%,4%,3,-5%
Cc1cc(OCc2nc3ccccc3s2)ccc1N,0%,59*,-1%,?,112*,3%
Cc1nn(-c2ccccc2)c(C)c1C(=O)Oc1ccccc1,0%,36*,-1%,-13%,59*,1%
Cc1c(C(=O)NCCCN2CCOCC2)sc2nc(-c3ccc(F)cc3)cn12,104%,10,14%,26%,15,-8%
O=C(CNC(=O)C1CCCCC1)Nc1ccccc1,-8%,9,0%,11%,3,?
COc1cc(/C=N/NC(=O)c2ccncc2)ccc1OC(C)=O,0%,-2,-3%,-8%,-11,?
